# This is one part of a sample in which the strongest signals are shown more often than they occur.
# B1: Cohesin-hDC-ASGPR (Homo sapiens) (protein)
# chain: LDDLDAVRIKVDTVNAKPGDTVRIPVRFSGIPSKGIANCDFVYSYDPNVLEIIEIEPGDIIVDPNPDKSFDTAVYPDRKIIVFLFAEDSGTGAYAITKDGVFATIVAKVKEGAPNGLSVIKFVEVGGFANNDLVEQKTQFFDGGANVGDTTEPATPTTPVTTPTTTDDLDAASQNSKFQRDLVTLRTDFSNFTSNTVAEIQALTSQGSSLEETIASLKAEVEGFKQERQAGVSELQEHTTQKAHLGHCPHCPSVCVPVHSEMLLRVQQLVQDLKKLTCQVATLNNNASTEGTCCPVNWVEHQDSCYWFSHSGMSWAEAEKYCQLKNAHLVVINSREEQNFVQKYLGSAYTWMGLSDPEGAWKWVDGTDYATGFQNWKPGQPDDWQGHGLGGGEDCAHFHPDGRWNDDVCQRPYHWVCEAGLGQTSQESHHHHHH
# Columns and labels:
# Test in all cases: glycan array binding signal (z-score within array); higher = stronger binding
# Details in all cases: glycan notation: IUPAC condensed, linker removed
# [1] = molecular target: GalNAc4S6S(b1-4)GlcNAc
# Method in brief: (§1)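 Negative Z-scores can be read as non-binding. The Z-score is calculated within each array and then averaged across arrays of one protein sequence at different concentrations or buffers and across linkers. Arrays, 3228 in all, were curated from the Consortium for Functional Glycomics database and kept only where the protein sequence was available.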
# [2] = molecular target: GlcNAc(a1-4)Gal(b1-4)GlcNAc(b1-3)Gal(b1-4)Glc
# Method in brief: as §1
# [3] = molecular target: GlcNAc(a1-4)Gal(b1-4)GlcNAc(b1-3)Gal(b1-4)[Fuc(a1-3)]GlcNAc(b1-3)Gal(b1-4)[Fuc(a1-3)]GlcNAc
# Method in brief: as §1
# [4] = molecular target: GlcNAc(a1-6)Gal(b1-4)GlcNAc
# Method in brief: as §1
# [5] = molecular target: GlcNAc(b1-3)Fuc
# Method in brief: as §1
# [6] = molecular target: Kdn(a2-3)Gal(b1-4)[Fuc(a1-3)]GlcNAc
# Method in brief: as §1
# [7] = molecular target: Man(a1-2)Man(a1-6)[Man(a1-3)]Man(a1-6)[Man(a1-2)Man(a1-2)Man(a1-3)]Man
# Method in brief: as §1
# [8] = molecular target: Neu5Ac(a2-3)Gal
# Method in brief: as §1
# [9] = molecular target: Neu5Ac(a2-3)Gal(b1-4)GlcNAc
# Method in brief: as §1
# [10] = molecular target: Neu5Ac(a2-3)Gal(b1-4)GlcNAc(b1-3)Gal(b1-4)GlcNAc(b1-3)[Neu5Ac(a2-3)Gal(b1-4)GlcNAc(b1-3)Gal(b1-4)GlcNAc(b1-6)]GalNAc
# Method in brief: as §1
# [11] = molecular target: Neu5Ac(a2-3)Gal(b1-4)GlcNAc(b1-3)[Neu5Ac(a2-3)Gal(b1-4)GlcNAc(b1-6)]GalNAc
# Method in brief: as §1
# [12] = molecular target: Neu5Ac(a2-3)Gal(b1-4)GlcNAc6S
# Method in brief: as §1
# [13] = molecular target: Neu5Ac(a2-3)Gal6S(b1-4)GlcNAc
# Method in brief: as §1
# [14] = molecular target: Neu5Ac(a2-3)[GalNAc(b1-4)]Gal(b1-4)Glc
# Method in brief: as §1
# [15] = molecular target: Neu5Ac(a2-3)[GalNAc(b1-4)]Gal(b1-4)GlcNAc(b1-3)GalNAc
# Method in brief: as §1
# [16] = molecular target: Neu5Ac(a2-6)Gal(b1-4)GlcNAc(b1-2)Man(a1-3)[Neu5Ac(a2-3)Gal(b1-4)GlcNAc(b1-2)Man(a1-6)]Man(b1-4)GlcNAc(b1-4)GlcNAc
# Method in brief: as §1
# [17] = molecular target: Neu5Ac(a2-6)Gal(b1-4)GlcNAc(b1-2)Man(a1-6)[GlcNAc(b1-2)Man(a1-3)]Man(b1-4)GlcNAc(b1-4)GlcNAc
# Method in brief: as §1
# [18] = molecular target: Neu5Ac(a2-8)Neu5Ac(a2-3)[Gal(b1-3)GalNAc(b1-4)]Gal(b1-4)Glc
# Method in brief: as §1
# [19] = molecular target: Neu5Ac(a2-8)Neu5Ac(a2-8)Neu5Ac(a2-8)Neu5Ac(a2-3)[GalNAc(b1-4)]Gal(b1-4)Glc
# Method in brief: as §1
# [20] = molecular target: Neu5Gc(a2-6)Gal(b1-4)GlcNAc
# Method in brief: as §1
# [21] = molecular target: Neu5Gc(a2-6)GalNAc
# Method in brief: as §1
binder,measurement,setting,value
B1,glycan array binding signal (z-score),[1],-0.516
same,glycan array binding signal (z-score),[2],-0.508
same,glycan array binding signal (z-score),[3],-0.444
same,glycan array binding signal (z-score),[4],-0.439
same,glycan array binding signal (z-score),[5],-0.443
same,glycan array binding signal (z-score),[6],-0.485
same,glycan array binding signal (z-score),[7],-0.48
same,glycan array binding signal (z-score),[8],-0.335
same,glycan array binding signal (z-score),[9],-0.453
same,glycan array binding signal (z-score),[10],-0.339
same,glycan array binding signal (z-score),[11],-0.495
same,glycan array binding signal (z-score),[12],-0.518
same,glycan array binding signal (z-score),[13],-0.517
same,glycan array binding signal (z-score),[14],2.91
same,glycan array binding signal (z-score),[15],1.83
same,glycan array binding signal (z-score),[16],-0.471
same,glycan array binding signal (z-score),[17],-0.387
same,glycan array binding signal (z-score),[18],3.87
same,glycan array binding signal (z-score),[19],2.95
same,glycan array binding signal (z-score),[20],-0.392
same,glycan array binding signal (z-score),[21],2.81

# From the supplement of paper PMC8728848
